Reference: PubChem BioAssay (Tox21)
Results filed as inconclusive are left out. A call without a number means that no potency is given here. Unmarked numbers belong to inactive results. Activity calls are given as the source filed them. Unless noted, the call rests on the fitted dose curve; in most records, active means well fitted curve in the direction sought with a large enough effect in the repeat runs; inconclusive means weak or mixed curves; inactive means no such curve, though single readings can be large; an effect the other way counts as inactive or inconclusive.

Tests used:
[1] = qHTS assay to identify small molecule agonists of the RXR signaling pathway - cell viability counter screen (AID 1159529); further: series mostly up to about 77 µM; nearly all actives have a fitted effect of over 50% in size
Procedure, shortened: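 Cell viability is measured by CellTiter-Glo luminescence, 30 min at room temperature, in wells already read for beta-lactamase. Engineered HEK 293T cells (RXR-alpha-UAS-bla) are dosed 16 hr at 37 C. Tetraoctyl ammonium bromide serves as positive control.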

[2] = qHTS assay to identify small molecule antagonists of the retinoid acid receptor (RAR) signaling pathway - cell viability counter screen (AID 1159551); further: nearly all actives have a fitted effect of over 35% in size
Procedure, shortened: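 Viability of C3RL4 cells is quantified from ATP by luminescence after 6 h treatment at 37 C with compounds and 1 uM retinol.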

[3] = qHTS assay to identify small molecule antagonists of the retinoic acid receptor (RAR) signaling pathway (AID 1159552; further: nearly all actives have a fitted effect of over 50% in size; further: potency means the concentration at half of the fitted maximal effect)
Procedure, shortened: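 Quantitative HTS in C3RL4 RARE-luciferase reporter cells. Compounds were added with 1 uM (final) retinol; luminescence was read after 6 hr.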

[4] = molecular target: Luciferin 4-monooxygenase (Photinus pyralis) (UniProt P08659); test: qHTS assay to identify small molecule inhibitors of firefly luciferase (AID 1224835); further: nearly all actives have a fitted effect of over 25% in size; further: potency means the concentration at half of the fitted maximal effect
Luciferin 4-monooxygenase (Photinus pyralis), sequence (P08659 whole entry, looked up): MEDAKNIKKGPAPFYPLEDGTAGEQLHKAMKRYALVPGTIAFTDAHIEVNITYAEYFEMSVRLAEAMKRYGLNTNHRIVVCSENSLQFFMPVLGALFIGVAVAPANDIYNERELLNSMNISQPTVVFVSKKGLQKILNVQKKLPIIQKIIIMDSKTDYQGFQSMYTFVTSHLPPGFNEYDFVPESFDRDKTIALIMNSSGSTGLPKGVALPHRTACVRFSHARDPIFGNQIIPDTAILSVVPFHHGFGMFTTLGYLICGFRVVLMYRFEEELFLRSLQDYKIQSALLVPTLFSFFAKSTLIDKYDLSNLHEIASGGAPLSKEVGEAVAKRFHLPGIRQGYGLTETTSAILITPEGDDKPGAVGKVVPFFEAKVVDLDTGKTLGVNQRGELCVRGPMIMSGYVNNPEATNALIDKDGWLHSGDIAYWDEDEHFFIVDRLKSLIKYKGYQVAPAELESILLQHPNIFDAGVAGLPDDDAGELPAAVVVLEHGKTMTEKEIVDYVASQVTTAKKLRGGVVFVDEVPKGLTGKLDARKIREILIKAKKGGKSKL
Procedure, shortened: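 Quantitative HTS format; KM concentrations of both substrates. Purified P. pyralis FLuc activity quantified from luminescence images.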

[5] = qHTS assay to identify small molecule antagonists of the estrogen related receptor signaling pathway with the pleiotropic PPARgamma coactivator (PGC) from Tox21 10K library (AID 1224841; call rule not given here; further: actives are mostly falling curves and most rising ones were filed inactive; nearly all actives have a fitted effect of over 50% in size; further: potency means the concentration at half of the fitted maximal effect)
Procedure, shortened: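 In the PGC/ERR line, DMSO solutions of test chemicals are pin-delivered to 2,000 cells/well six hours after dispensing. Following eighteen hours' incubation, One-Glo reagent is added and luminescence recorded.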

[6] = qHTS assay to identify small molecule agonists of the estrogen related receptor signaling pathway with the pleiotropic PPARgamma coactivator (PGC) from Tox21 10K library (AID 1224842); further: nearly all actives have a fitted effect of over 15% in size; further: potency means the concentration at half of the fitted maximal effect
Procedure, shortened: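 PGC/ERR reporter cells (NTP line) were seeded 2,000 per well, rested 6 h at 37 C/5% CO2, then pin-dosed with compounds in DMSO for 18 h at 37 C; luciferase read by One-Glo luminescence after 30 min at room temperature.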

[7] = qHTS assay to identify small molecule agonists of the retinoic acid receptor (RAR) signaling pathway (AID 1159553); further: potency means the concentration at half of the fitted maximal effect
Procedure, shortened: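 Compounds dissolved in DMSO were pinned onto C3RL4 cells seeded the previous day, and plates were held 6 hr at 37 C. RARE-driven luciferase output was then read by luminescence.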

[8] = qHTS assay to identify small molecule antagonists of the estrogen related receptor (ERR) signaling pathway from Tox21 library - cell viability counter screen (AID 1224834); further: nearly all actives have a fitted effect of over 30% in size; further: potency means the concentration at half of the fitted maximal effect
Procedure, shortened: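 In this quantitative HTS format, ERR cells receive compounds in DMSO and are incubated for 17.5 h at 37 C. Live-cell protease activity is then detected with CellTiter-Fluor.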

[9] = qHTS assay to identify small molecule agonists of the constitutive androstane receptor (CAR) signaling pathway - cell viability counter screen (AID 1224836); further: series mostly up to about 92 µM; nearly all actives have a fitted effect of over 45% in size
Procedure, shortened: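 Counter screen multiplexed with the CAR reporter readout: HepG2 cells co-transfected with hCAR and the CYP2B6-2.2kb construct receive a 15-concentration compound series and 0.75 uM PK11195 (final), then CellTiter-Fluor fluorescence is read after 23 h.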

[10] = molecular target: Nuclear receptor subfamily 1 group I member 3 (Homo sapiens) (UniProt Q14994); test: qHTS assay to identify small molecule antagonists of the constitutive androstane receptor (CAR) signaling pathway (AID 1224838); further: nearly all actives have a fitted effect of over 40% in size
Nuclear receptor subfamily 1 group I member 3 (Homo sapiens), sequence (Q14994 whole entry, looked up): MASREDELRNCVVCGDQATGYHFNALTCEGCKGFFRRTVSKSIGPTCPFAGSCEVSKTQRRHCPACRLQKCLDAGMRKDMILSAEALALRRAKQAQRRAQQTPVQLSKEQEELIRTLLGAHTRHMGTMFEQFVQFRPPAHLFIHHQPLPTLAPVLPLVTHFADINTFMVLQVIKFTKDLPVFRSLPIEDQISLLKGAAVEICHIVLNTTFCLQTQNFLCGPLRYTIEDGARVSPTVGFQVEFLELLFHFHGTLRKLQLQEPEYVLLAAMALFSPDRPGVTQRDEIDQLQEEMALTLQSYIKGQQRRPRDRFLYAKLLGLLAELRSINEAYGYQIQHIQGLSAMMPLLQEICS
Procedure, shortened: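 CITCO-stimulated (50 nM final) HepG2 cells stably transfected with hCAR and CYP2B6-2.2kb luciferase were exposed to compounds at 15 concentrations for 24 h at 37 C/5% CO2. A luciferase reagent was added and luminescence recorded after 30 min.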

[11] = molecular target: Nuclear receptor subfamily 1 group I member 3 (Homo sapiens) (UniProt Q14994); test: qHTS assay to identify small molecule agonists of the constitutive androstane receptor (CAR) signaling pathway (AID 1224839); further: nearly all actives have a fitted effect of over 15% in size; further: potency means the concentration at half of the fitted maximal effect
Procedure, shortened: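 A 15-concentration quantitative screen uses HepG2 cells co-transfected stably with human CAR and CYP2B6-2.2kb reporter. Treatment lasts 24 h with 0.75 uM PK11195 final present; ONE-Glo luminescence is the signal.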

[12] = qHTS assay to identify small molecule antagonists of the estrogen related receptor signaling pathway with the pleiotropic PPARgamma coactivator (PGC) from Tox21 10K library - cell viability counter screen (AID 1224840; active means well fitted cell-killing curve with a large enough effect in the repeat runs, not every such curve was filed as active; further: nearly all actives have a fitted effect of over 40% in size; further: potency means the concentration at half of the fitted maximal effect)
Procedure, shortened: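 Viability counter screen, PGC/ERR cells: 17.5 h compound exposure at 37 C, CellTiter-Fluor fluorescence endpoint.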

[13] = qHTS assay to identify small molecule antagonists of the constitutive androstane receptor (CAR) signaling pathway - cell viability counter screen (AID 1224837); further: series mostly up to about 92 µM; nearly all actives have a fitted effect of over 45% in size
Procedure, shortened: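 In quantitative HTS format, compounds at 15 concentrations were applied to HepG2 cells double-transfected with hCAR and CYP2B6-2.2kb under 50 nM CITCO stimulation; live-cell protease activity was read after 23 hr via CellTiter-Fluor.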

SMILES | Potency [1] | outcome [2] | Potency [3] | Potency [4] | Potency [5] | Potency [6] | Potency [7] | Potency [8] | Potency [9] | Potency [10] | Potency [11] | Potency [12] | Potency [13]
CC[C@H]1CC[C@H](NCc2cc3c(cc2OC)[C@H]2C[C@H]2C(=O)N3C)[C@H](c2ccccc2)N1 | inactive | inactive | 13.7 µM (active) | inactive | 21.7 µM (active) | inactive | – | – | – | – | – | – | –
COc1cc(N)c(Cl)cc1C(=O)NC1CCN(Cc2ccccc2)CC1 | inactive | inactive | inactive | inactive | – | – | inactive | inactive | inactive | inactive | 6.68 µM (active) | inactive | –
CN(CC1(C)CCCO1)S(=O)(=O)c1ccc(Cl)c(S(N)(=O)=O)c1 (stereo unspecified) | inactive | inactive | inactive | inactive | – | – | inactive | inactive | inactive | – | – | inactive | inactive
O=C(O[C@@H](C(=O)O)[C@@H](OC(=O)c1ccccc1)C(=O)O)c1ccccc1 | inactive | inactive | inactive | inactive | – | inactive | inactive | inactive | inactive | – | inactive | inactive | inactive
Nc1ccc(Oc2ccc(N)c(N)c2)cc1 | inactive | inactive | inactive | 7.96 µM (active) | inactive | 9.69 µM (active) | 1.72 µM (active) | 27.3 µM (active) | inactive | inactive | 2.43 µM (active) | 48.6 µM (active) | –
O=C(O)C(=O)Cc1c[nH]c2ccccc12 | inactive | inactive | inactive | – | – | – | 34.4 µM (active) | inactive | inactive | inactive | – | inactive | inactive
Cc1cccc(C)c1NC(=O)CN1CCCCCC1 | inactive | inactive | – | inactive | inactive | inactive | – | inactive | inactive | – | inactive | inactive | inactive
COc1ccc2nc(NC(=O)Nc3ccccc3)sc2c1 | – | inactive | – | 0.389 µM (active) | – | – | – | – | inactive | – | 10.6 µM (active) | inactive | –
Cc1ccc(C=O)s1 | – | inactive | inactive | inactive | inactive | inactive | – | inactive | inactive | inactive | – | inactive | –
CC(C)O | inactive | inactive | – | inactive | – | – | – | inactive | inactive | inactive | inactive | inactive | –
CC(C)NC[C@@H](O)COc1cccc2ccccc12 | – | inactive | inactive | – | – | – | inactive | inactive | inactive | – | inactive | inactive | –
CCc1cc(Cl)c(OC)c(C(=O)NC[C@@H]2CCCN2CC)c1O | – | inactive | – | inactive | inactive | inactive | – | inactive | – | inactive | – | – | –
CN(CCCN1c2ccccc2CCc2ccccc21)CC(=O)c1ccc(Cl)cc1 | – | inactive | inactive | inactive | – | – | – | inactive | inactive | – | – | inactive | inactive
CCCC1CCC(=O)O1 (stereo unspecified) | inactive | inactive | – | inactive | – | – | – | inactive | inactive | inactive | inactive | – | –
